Screening results: PubChem BioAssay, several laboratories
TLR9-MyD88 block: blocks human TLR9 binding to MyD88; 0.21% of 340,000 active; Q9NR96+Q99836; CHO BLA complementation TLR9-MyD88, CCF4 FRET ratio; inhibition, % at 4.98 µM;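 active = inhibition above the mean over all tested compounds plus 3 SD, cut at about 21% in these data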;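 note: 0% = DMSO only wells and 100% = clavulanate BLA inhibitor control wells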
ABHD5-PLIN5 inh: blocks binding of human ABHD5 to perilipin-5. inhibition, % at 4 µM. 0.78% of 360,000 active. Q00G26+Q8WTS1. Split G. princeps luciferase complementation, luminescence, 4 h;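 active = inhibition above the mean inhibition across every tested compound plus 3 SD, cut at about 22% in these data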;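 note: 0% = DMSO only wells and the 100% control is not disclosed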
TLR4 MyD88 comp: blocks binding of human TLR4 to MyD88. O00206+Q99836. inhibition, % at 8.4 µM. HeLa CL3-4 TLR4/MyD88 BLA complementation, FRET ratio. 0.18% of 200,000 active. AID 861; in the data active = inhibition above about 25%;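 note: 0% = vehicle and 100% = reference inhibitor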
NOD2-RIPK2 inh: blocks binding of human NOD2 to RIPK2. AID 624267. inhibition, % at 4.98 µM. O43353. 0.38% of 360,000 active. CHO BLA complementation NOD2-RIPK2, CCF4 ratio; in the data active = inhibition above about 21%;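 note: 0% = vehicle only and 100% = reference blocker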
Target sequence (O43353 whole entry, looked up): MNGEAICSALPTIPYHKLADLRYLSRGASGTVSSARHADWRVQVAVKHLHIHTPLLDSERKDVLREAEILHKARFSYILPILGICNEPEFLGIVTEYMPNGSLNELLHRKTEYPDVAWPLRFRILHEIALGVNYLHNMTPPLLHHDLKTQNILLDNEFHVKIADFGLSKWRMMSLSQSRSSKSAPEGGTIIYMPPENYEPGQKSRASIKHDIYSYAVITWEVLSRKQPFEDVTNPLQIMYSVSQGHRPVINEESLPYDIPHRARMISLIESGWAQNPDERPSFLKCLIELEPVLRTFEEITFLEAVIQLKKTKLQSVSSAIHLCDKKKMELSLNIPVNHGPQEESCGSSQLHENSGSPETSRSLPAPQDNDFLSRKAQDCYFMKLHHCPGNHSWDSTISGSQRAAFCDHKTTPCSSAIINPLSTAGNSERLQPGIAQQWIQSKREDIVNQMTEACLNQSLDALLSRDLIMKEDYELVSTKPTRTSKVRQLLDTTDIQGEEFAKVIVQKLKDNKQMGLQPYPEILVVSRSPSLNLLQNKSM
m5-HT2A agonist: mouse HTR2A agonism via beta-arrestin recruitment. CHO-K1 mHTR2A beta-arrestin complementation, luminescence; percent of 30 µM serotonin response. activation, % at 7.6 µM. 0.66% of 360,000 active;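 active = activation above a run cutoff, the mean activation of all tested compounds plus 3 SD, cut at about 14% in these data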;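 note: 0% = plate median of compound wells and 100% = 30 µM serotonin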
CRFBP-R2 block: antagonists of CRF-binding protein/CRF-R2 receptor complex | HEK293 CRF-R2/CRF-BP, CRF-induced calcium fluorescence | inhibition, % at 11.8 µM | 0.59% of 350,000 active | AID 588475;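 active = inhibition of the ligand-induced calcium signal above about 50% at the single tested concentration, limit read from the data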
OPRM1 ag: activates human mu opioid receptor in HTR2A counterscreen; U2OS OPRM1 beta-arrestin PathHunter, luminescence; DMSO 0%, DAMGO 9.3 µM 100%; shares compounds with m5-HT2A agonist; activation, % at 9.3 µM; AID 624380; 5.3% of 2,300 active;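 active = mean activation above the mean of DMSO-only wells plus 3 SD, cut at about 0.5% in these data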
m5-HT2A ag conf: mouse HTR2A agonism confirmed; 19% of 2,300 active; activation, % at 7.6 µM; CHO-K1 PathHunter beta-arrestin recruitment, luminescence; DMSO 0%, 30 µM serotonin 100%; shares compounds with m5-HT2A agonist;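 active = mean activation across triplicates above the hit threshold derived in the original primary screen, cut at about 15% in these data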
The depositor's hits bear a star; . = not tested or not shown. A selection: hits, their analogues and other compounds. The true share with any hit is near 2.4%.

SMILES	TLR9-MyD88 block	ABHD5-PLIN5 inh	TLR4 MyD88 comp	NOD2-RIPK2 inh	m5-HT2A agonist	CRFBP-R2 block	OPRM1 ag	m5-HT2A ag conf
CC1(C)C(C=C(Cl)Cl)C1C(=O)N1CCN(Cc2ccccc2)CC1 (stereo not given)	-1	3	11	1	20*	-15	-1	76*
COc1cc(OC)nc(NC(=S)NC(=O)c2ccccc2)n1	-1	5	2	2	28*	-12	0	-1
COc1ccc(-n2c(C)cc(=O)[nH]c2=O)cc1	0	-1	.	-1	18*	3	0	8
CC(=O)c1ccccc1OCC(O)Cn1ccnc1 (stereo not given)	1	3	.	-1	21*	23	-1	-3
Cc1ccc(-c2nnc(Nc3ccc(O)cc3)c3ccccc23)cc1S(=O)(=O)NCCO	3	-3	.	1	-4	-4	.	.
CCOc1ccc(S(=O)(=O)N2CCOCC2)c2ccccc12	-1	-2	.	2	-3	2	.	.
CCN(CC)CCN(Cc1cc2cc3c(cc2[nH]c1=O)OCCO3)C(=S)NCC(C)C	-6	4	.	1	22*	0	-1	8
O=C1/C(=C\c2ccc(O)cc2)SC(=S)N1Cc1ccccc1	9	0	.	6	-5	-22	.	.
Cc1ccc(S(=O)(=O)O/N=C2\CCCc3ccccc32)cc1	-8	3	5	-4	10	9	.	.
Cn1cc([N+](=O)[O-])c(C(=O)N/N=C/c2ccc([N+](=O)[O-])cc2)n1	-1	-9	-9	1	20*	16	0	37*
Cc1cc(=O)n2ccccc2c1C#N	7	1	11	3	0	45	.	.
Cc1cc2nc(NC(=O)C3(C)CCN3C(=O)C(C)C)[nH]c2cc1C (stereo not given)	.	-1	.	7	-2	.	.	.
Nc1ccc2nc(-c3ccccc3)[nH]c2c1	13	2	2	0	15*	-5	0	-5
C=CCOc1cccn2c(N(C)C(=O)c3ccccc3F)c(CC)nc12	.	-2	.	-2	16*	.	0	-2
CC(C)(C)C(=O)n1nc(-c2ccccc2)oc1=O	-13	2	-18	-13	16*	-1	-1	-4
Cc1cc(C)n(CCN(C)Cc2nc(Cc3ccccc3F)no2)n1	-9	-3	-8	-4	38*	11	-1	-2
COc1ccc(-c2nc3c(C)cc(Br)cn3c2Cc2cccc(F)c2)cc1OC	.	-4	.	-1	3	.	.	.
Cc1ccc(S(=O)(=O)/N=C2/NC(=O)/C(=C\c3cc(Br)cc(Br)c3O)S2)cc1	-3	-1	.	-2	-3	-77	.	.
O=S(=O)(c1cccc2cccnc12)N1CCOCC1	7	-1	-12	-10	21*	-4	-1	-2
CCOC(=O)C1CCCN(C(=O)c2cccc3ccccc23)C1 (stereo not given)	14	2	.	-9	17*	-8	0	-3
CC1(C(=O)Nc2cccc(OC(F)(F)F)c2)Cc2c(-c3cccc(C(N)=O)c3)ccnc2O1 (stereo not given)	.	4	.	1	-3	.	.	.
Oc1cccc(NC(=S)Nc2ccccc2)c1	-2	2	.	7	18*	7	-1	-3
CCOC(=O)C1=C(CC)Nc2ccccc2N/C1=N\S(=O)(=O)c1cccc(C(C)=O)c1	-5	12	.	-1	20*	0	0	-3
O=C(Nc1cccnc1)c1cc(-c2ccco2)on1	7	4	-5	6	20*	-31	-1	-2
COc1ccc(CCNC(=O)c2c(Cl)ccc(Cl)c2OC)cc1OC	-12	-4	.	-15	31*	6	-1	-5
SMILES	TLR9-MyD88 block	ABHD5-PLIN5 inh	TLR4 MyD88 comp	NOD2-RIPK2 inh	m5-HT2A agonist	CRFBP-R2 block	OPRM1 ag	m5-HT2A ag conf
COCC(=O)Nc1c(C(=O)Nc2ccccc2OC)oc2ccccc12	-1	-4	-3	2	15*	9	0	-6
O=C(/C=C/c1ccc2c(c1)OCO2)Nc1cccnc1	9	3	-15	1	-1	-1	.	.
CC(C(=O)NC1CCCC1)n1c(C2CCCC2)nc2ccccc21 (stereo not given)	.	0	.	-1	-5	.	.	.
COc1ccccc1N1CCN(C(=O)CSc2nc(C)c(C)c(=O)[nH]2)CC1	-7	1	-18	-4	2	-5	.	.
CCOC(=O)c1[nH]cnc1C(=O)N1CCN(C(=O)OC(C)(C)C)CC1	5	4	.	-5	18*	8	-1	-4
CC(C)C[C@H]1C(=O)N2CCC[C@H]2[C@]2(O)O[C@](NC(=O)[C@@H]3C=C4c5cccc6[nH]c(Br)c(c56)CC4N(C)C3)(C(C)C)C(=O)N12 (stereo not given in full)	3	5	-10	-12	41*	-14	0	127*
Cc1c(C(=O)NCc2cccc(C(F)(F)F)c2)sc(=O)n1Cc1ccccc1F	.	-7	.	2	25*	.	0	-7
CC(C)C(C(=O)NCc1ccccc1)N1CCN(C(=O)C2CCCO2)CC1 (stereo not given)	.	-5	.	-5	-3	.	.	.
CC(=O)Nc1ccc(C=C(C(C)=O)C(C)=O)cc1	-1	4	.	-5	4	28	.	.
COc1cccc(CN2CCN(C(=S)NCc3ccc(Cl)cc3)CC2)c1	-8	10	-9	0	29*	-18	0.8*	25*
CN1OC[C@@H]2CN(S(=O)(=O)c3cccc(C(F)(F)F)c3)[C@H](c3ccc(-c4cccnc4)cc3)C[C@@H]21	-19	11	.	8	-2	-15	.	.
CC(C)CN(Cc1cc(=O)oc2cc(-c3ccccc3)c(O)cc12)CC(C)C	-2	-7	.	1	16*	-5	2.3*	22*
C=C(C)c1cccc(C(C)(C)NC(=O)Nc2ccc(C)cn2)c1	3	-12	-7	5	15*	-17	0	32*
Cc1ccccc1-n1ncc2c1CC(C)(C)CC2NC(=O)C1=CC(=O)CC(C)(C)O1 (stereo not given)	-17	0	.	-8	32*	0	-1	-3
COc1cc([N+](=O)[O-])cc(/C=C2/SC(=S)N(Cc3ccccc3)C2=O)c1O	2	1	.	9	4	-2	.	.
COc1ccccc1CNC(=O)COC(=O)c1ccc2c(=O)n3c(nc2c1)CCCCC3	14	6	.	-6	18*	-8	-1	0
CCCc1nc2ccc(C)cn2c1Cc1ccc(OC)cc1C	.	-3	.	-2	2	.	.	.
